Results from PubChem BioAssay AID651657 (Broad Institute, 2012).
Measured potencies and affinities stand elsewhere. Active and inactive are the calls of the source.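 How the source made its calls: active means signal falls, with fitted half-maximal concentration at most twice the top valid dose tested; inconclusive means flat curve with partial signal loss, or poor curve fit; inactive means the rest, including signal rising instead.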

Target: DNA repair and recombination protein RAD54-like (Homo sapiens) (UniProt Q92698)
Test: RAD54 Holliday junction migration blockers – biochemical, fluorescence, cherry-picked samples, dose series, confirmation (AID 651657)

DNA repair and recombination protein RAD54-like (Homo sapiens), sequence (Q92698 whole entry, looked up): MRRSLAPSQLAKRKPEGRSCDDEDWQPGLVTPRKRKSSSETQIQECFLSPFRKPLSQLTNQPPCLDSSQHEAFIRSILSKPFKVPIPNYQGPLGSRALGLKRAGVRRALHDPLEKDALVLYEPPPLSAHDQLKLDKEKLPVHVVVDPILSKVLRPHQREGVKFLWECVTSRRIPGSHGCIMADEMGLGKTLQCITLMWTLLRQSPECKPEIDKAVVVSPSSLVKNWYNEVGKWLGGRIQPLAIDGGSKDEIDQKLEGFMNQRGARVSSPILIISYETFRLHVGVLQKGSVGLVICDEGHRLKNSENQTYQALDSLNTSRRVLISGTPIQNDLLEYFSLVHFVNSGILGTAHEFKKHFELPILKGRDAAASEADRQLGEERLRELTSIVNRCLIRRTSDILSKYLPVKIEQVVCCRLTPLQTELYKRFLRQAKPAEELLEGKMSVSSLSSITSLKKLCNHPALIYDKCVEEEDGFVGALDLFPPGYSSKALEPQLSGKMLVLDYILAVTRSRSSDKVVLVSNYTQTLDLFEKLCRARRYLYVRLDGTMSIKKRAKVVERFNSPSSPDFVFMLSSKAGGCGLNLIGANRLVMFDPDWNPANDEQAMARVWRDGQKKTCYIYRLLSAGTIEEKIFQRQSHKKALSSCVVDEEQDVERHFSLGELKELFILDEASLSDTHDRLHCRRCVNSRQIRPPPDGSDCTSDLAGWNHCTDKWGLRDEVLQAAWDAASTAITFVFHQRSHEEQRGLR

SMILES	outcome
Cc1ccc(C)c(N2CCN(C(=S)Nc3ccc4nc(N5CCN(C)CC5)cc(C)c4c3)CC2)c1	inactive
COc1ccccc1C1=NOC(Cn2c(NCCCO)nc3c2c(=O)n(C)c(=O)n3C)C1 (centres undefined)	inactive
COc1ccccc1NC(=O)Cn1nnc2sc3c(c2c1=O)CC(C)(C)OC3	inactive
CN1CCN(CC(=O)Nc2nc(-c3c[nH]c4ccccc34)cs2)CC1	inactive
